# Laboratory results as given in the supplement of paper PMC5662767.
# Counter-ions that a name gives are not always drawn.
# Test system: Drosophila S2 cl14 SmoIP sensor cells
# Test: normalized SmoIP GFP fluorescence (untreated unstimulated = 0%, untreated Hh-stimulated = 100%); higher = more Smo activation sensor fluorescence
# Conditions: compound concentration: 2 uM, 24 h
# [1] = stimulation: Hh conditioned medium (+Hh)
# [2] = stimulation: mock conditioned medium (-Hh)
# 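Also: flow cytometry read-out as median GFP intensity of gated cells, compounds added 30 min before Hh-conditioned or mock medium, mock-treated cells serving as unstimulated baseline.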
Compound,normalized SmoIP GFP fluorescence [1],normalized SmoIP GFP fluorescence [2]
Cc1ccccc1-n1c(Cn2ncc3c(N)ncnc32)nc2cccc(C)c2c1=O,115%,-6.79%
CN1CCc2cc3c(cc2[C@H]1[C@@H]1OC(=O)c2c1ccc1c2OCO1)OCO3 [bicuculline],101%,-3.9%
CN1[C@@H]2C[C@@H](OC(=O)[C@H](CO)c3ccccc3)C[C@H]1[C@@H]1O[C@@H]12 [Scopolamine-hydrobromide],113%,-17.7%
CNCC(=O)c1ccc(O)c(O)c1 [adrenalone-hcl],106%,-3.39%
C[N+](C)(C)CCCCCCCCCC[N+](C)(C)C [decamethonium-bromide],104%,-5.04%
COc1ccc(C(CN(C)C)C2(O)CCCCC2)cc1 (stereo not given) [Venlafaxine-hydrochloride],–,-2.42%
COC[C@H]1OC(=O)c2coc3c2[C@@]1(C)C1=C(C3=O)[C@@H]2CCC(=O)[C@@]2(C)C[C@H]1OC(C)=O [wortmannin],73.6%,9.08%
Cc1sc2c(c1C)C(c1ccc(Cl)cc1)=N[C@@H](CC(=O)Nc1ccc(O)cc1)c1nnc(C)n1-2,102%,-1.34%
COc1cc(-n2c(=S)[nH]c3ccccc3c2=O)c(Cl)cc1Cl [mdivi-1],108%,-1.34%
O=C(NCC1CCOCC1)c1cnc(Nc2ccc(Cl)cc2Cl)nc1C(F)(F)F,102%,-1.63%
[O-][n+]1ccccc1[S-].[O-][n+]1ccccc1[S-].[Zn+2] [zinc-pyrithione],131%,2.35%
Cc1cccc(C)c1NC(=O)CN1CCCC1=O [Nefiracetam(Translon)],138%,-10.8%
C[C@]12CC[C@H](O)CC1=CC[C@@H]1[C@@H]2CC[C@]2(C)C(=O)CC[C@@H]12 [Dehydroepiandrosterone(DHEA)],134%,-12.4%
CCc1c(C(=O)C(N)=O)c2c(OCC(=O)O)cccc2n1Cc1ccccc1,–,4.26%
CCN1CCN(C(=O)Cc2ccc(Nc3ncc(F)c(Nc4ccc(C(=O)Nc5ccccc5Cl)cc4)n3)cc2)CC1 [Aurora-A-Inhibitor-I],151%,2.11%
CNCC(O)c1ccc(O)cc1 (stereo not given) [synephrine-hcl],140%,-9.85%
C[C@]12CCC(=O)C(O)=C1CC[C@@H]1[C@@H]2CC[C@]2(C)C(=O)CC[C@@H]12 [Formestane],93.9%,-2.2%
CN1CCN(c2nc3ccccc3nc2Cl)CC1,105%,-1.34%
C=C1C[C@@H]2[C@H](CC[C@]3(C)C(=O)CC[C@@H]23)[C@@]2(C)C=CC(=O)C=C12 [Exemestane],115%,-5.01%
C[C@]12CC[C@H]3[C@@H](CC[C@@]45O[C@@H]4C(O)=C(C#N)C[C@]35C)[C@@H]1CC[C@@H]2O [Trilostane],109%,-0.265%
C[C@](O)(COc1ccc(C#N)cc1)C(=O)Nc1ccc(C#N)c(C(F)(F)F)c1 [Ostarine],119%,2.97%
